From the supplement of paper PMC10849652
Targets with a hit are over-represented here; the source holds about 7,900 in all. About 0.6% of all pairs of compound and target were hits.

These targets were tested with NC(=O)c1cnc(N[C@@H]2CCCC[C@@H]2N)nc1Nc1cccc(-n2nccn2)c1 (assay: log2 fold change, soluble protein after heating vs DMSO (PISA); higher = thermal stabilisation; K562 cells, 10 uM, 30 min; active = over 0.2 and 3.5 SD of the protein, either way, in both replicates (recomputed)).
Procedure, shortened: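 Values are thermal stability changes relative to control samples and are taken from duplicates. They are stated as log2 fold changes. Before quantification by TMTpro 16plex LC-MS/MS with equalised channel sums, K562 cells at 2×10^6 cells/mL were treated with 10 μM compound for 30 min, heated in aliquots for 3 min across 48°C-58°C, pooled, extracted in PBS with 0.5% NP-40 at 4°C, and centrifuged at 21,000xg for 90 min to give the soluble supernatant.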

UniProt P68366, sequence (P68366 whole entry, looked up): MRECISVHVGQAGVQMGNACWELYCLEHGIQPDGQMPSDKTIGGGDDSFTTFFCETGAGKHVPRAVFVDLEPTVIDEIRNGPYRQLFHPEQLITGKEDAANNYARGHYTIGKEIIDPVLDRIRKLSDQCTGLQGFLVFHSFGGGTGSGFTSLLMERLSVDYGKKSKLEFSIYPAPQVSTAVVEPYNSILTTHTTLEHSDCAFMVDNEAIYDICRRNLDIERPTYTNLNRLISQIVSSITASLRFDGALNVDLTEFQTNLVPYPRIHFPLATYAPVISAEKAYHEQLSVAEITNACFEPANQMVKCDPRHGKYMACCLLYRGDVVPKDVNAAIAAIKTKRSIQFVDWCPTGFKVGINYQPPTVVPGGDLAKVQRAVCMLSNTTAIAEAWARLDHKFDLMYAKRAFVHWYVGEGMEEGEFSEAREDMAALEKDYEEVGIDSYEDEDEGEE
UniProt Q7L0Y3, sequence (Q7L0Y3 whole entry, looked up): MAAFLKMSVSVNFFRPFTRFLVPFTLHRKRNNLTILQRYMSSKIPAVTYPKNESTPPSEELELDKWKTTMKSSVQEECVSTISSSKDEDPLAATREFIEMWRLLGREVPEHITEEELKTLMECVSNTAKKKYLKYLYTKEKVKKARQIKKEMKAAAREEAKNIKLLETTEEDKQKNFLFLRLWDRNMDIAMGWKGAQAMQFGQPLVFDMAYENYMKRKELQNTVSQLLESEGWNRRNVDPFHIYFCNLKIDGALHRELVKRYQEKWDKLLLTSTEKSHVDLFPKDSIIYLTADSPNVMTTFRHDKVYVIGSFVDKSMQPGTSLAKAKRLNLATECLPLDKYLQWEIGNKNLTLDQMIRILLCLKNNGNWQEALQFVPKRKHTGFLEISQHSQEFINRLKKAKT
UniProt Q9NX61, sequence (Q9NX61 whole entry, looked up): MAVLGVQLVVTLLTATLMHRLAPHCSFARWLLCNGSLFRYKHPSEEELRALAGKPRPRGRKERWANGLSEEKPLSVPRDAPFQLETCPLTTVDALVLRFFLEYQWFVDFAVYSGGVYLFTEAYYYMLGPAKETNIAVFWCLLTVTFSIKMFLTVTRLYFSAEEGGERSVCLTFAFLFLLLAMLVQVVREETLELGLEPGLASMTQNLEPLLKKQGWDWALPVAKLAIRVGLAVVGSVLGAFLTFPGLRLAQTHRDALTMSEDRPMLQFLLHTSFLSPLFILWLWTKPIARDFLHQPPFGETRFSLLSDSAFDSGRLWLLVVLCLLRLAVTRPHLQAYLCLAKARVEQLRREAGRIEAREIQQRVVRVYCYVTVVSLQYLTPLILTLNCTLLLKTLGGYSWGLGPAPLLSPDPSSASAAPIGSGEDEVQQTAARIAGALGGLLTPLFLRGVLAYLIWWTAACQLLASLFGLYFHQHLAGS
UniProt Q9UL33, sequence (Q9UL33 whole entry, looked up): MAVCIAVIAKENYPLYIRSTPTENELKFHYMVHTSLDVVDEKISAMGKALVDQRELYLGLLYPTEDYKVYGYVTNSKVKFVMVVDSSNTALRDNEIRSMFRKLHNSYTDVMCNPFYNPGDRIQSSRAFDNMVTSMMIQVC
UniProt Q92973, sequence (Q92973 whole entry, looked up): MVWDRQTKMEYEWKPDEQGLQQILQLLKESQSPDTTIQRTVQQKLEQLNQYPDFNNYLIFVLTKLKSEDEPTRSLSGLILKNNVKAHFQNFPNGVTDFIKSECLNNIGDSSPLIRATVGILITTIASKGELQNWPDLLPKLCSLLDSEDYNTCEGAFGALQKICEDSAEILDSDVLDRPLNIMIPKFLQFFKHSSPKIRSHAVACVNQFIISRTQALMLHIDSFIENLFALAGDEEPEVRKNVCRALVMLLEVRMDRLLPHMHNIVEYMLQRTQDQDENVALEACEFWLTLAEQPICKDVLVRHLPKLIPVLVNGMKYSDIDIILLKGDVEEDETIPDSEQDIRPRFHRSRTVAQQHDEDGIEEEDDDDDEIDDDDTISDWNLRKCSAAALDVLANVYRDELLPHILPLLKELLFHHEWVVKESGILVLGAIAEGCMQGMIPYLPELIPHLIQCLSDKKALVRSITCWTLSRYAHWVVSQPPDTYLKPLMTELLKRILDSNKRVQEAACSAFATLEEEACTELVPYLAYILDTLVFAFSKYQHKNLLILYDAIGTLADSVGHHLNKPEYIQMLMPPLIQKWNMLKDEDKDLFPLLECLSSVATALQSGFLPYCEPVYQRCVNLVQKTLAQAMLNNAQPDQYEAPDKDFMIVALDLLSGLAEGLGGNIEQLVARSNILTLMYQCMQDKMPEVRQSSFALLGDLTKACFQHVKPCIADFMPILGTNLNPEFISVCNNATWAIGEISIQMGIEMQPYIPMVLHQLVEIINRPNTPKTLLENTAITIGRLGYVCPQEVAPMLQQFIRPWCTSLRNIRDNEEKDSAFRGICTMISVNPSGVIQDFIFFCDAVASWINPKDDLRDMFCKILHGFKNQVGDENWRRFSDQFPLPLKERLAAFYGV
UniProt Q16881, sequence (Q16881 whole entry, looked up): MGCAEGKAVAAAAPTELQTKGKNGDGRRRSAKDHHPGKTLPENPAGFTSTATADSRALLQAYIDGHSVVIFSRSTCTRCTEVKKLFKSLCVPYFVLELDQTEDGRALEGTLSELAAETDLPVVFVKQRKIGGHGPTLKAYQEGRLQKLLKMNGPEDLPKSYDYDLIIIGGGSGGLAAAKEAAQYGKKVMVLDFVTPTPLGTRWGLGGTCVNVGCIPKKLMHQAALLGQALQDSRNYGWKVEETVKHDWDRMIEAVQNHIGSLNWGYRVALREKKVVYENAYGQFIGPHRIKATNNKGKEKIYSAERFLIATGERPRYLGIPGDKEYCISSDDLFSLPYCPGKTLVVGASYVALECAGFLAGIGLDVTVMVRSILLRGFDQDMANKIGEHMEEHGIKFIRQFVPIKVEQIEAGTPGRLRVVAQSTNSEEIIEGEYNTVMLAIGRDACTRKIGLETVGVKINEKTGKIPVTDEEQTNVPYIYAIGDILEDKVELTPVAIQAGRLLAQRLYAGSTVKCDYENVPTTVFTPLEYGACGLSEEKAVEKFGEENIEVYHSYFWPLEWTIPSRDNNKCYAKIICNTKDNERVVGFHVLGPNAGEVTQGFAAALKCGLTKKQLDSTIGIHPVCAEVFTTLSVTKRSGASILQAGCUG
UniProt Q9H269, sequence (Q9H269 whole entry, looked up): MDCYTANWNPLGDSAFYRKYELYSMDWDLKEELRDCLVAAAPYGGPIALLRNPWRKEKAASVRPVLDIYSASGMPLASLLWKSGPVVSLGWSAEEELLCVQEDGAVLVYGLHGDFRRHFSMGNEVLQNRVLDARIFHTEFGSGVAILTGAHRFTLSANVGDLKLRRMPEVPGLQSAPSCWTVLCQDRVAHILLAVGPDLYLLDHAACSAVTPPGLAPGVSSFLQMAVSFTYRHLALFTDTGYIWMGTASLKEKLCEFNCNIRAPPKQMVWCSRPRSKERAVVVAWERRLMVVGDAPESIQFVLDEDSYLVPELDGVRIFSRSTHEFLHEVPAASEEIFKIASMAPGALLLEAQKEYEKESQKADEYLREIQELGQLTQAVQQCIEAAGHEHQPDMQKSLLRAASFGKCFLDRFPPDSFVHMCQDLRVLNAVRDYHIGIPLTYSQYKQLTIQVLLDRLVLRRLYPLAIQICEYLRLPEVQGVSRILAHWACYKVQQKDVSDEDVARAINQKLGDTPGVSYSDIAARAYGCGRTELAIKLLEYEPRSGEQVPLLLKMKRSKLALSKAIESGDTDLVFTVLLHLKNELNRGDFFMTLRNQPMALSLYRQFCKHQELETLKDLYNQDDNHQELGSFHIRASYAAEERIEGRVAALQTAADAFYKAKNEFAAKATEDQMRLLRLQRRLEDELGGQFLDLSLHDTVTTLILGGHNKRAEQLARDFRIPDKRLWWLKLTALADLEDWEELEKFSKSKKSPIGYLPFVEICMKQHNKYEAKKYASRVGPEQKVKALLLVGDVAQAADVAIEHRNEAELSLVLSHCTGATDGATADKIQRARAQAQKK
UniProt Q5VIR6, sequence (Q5VIR6 whole entry, looked up): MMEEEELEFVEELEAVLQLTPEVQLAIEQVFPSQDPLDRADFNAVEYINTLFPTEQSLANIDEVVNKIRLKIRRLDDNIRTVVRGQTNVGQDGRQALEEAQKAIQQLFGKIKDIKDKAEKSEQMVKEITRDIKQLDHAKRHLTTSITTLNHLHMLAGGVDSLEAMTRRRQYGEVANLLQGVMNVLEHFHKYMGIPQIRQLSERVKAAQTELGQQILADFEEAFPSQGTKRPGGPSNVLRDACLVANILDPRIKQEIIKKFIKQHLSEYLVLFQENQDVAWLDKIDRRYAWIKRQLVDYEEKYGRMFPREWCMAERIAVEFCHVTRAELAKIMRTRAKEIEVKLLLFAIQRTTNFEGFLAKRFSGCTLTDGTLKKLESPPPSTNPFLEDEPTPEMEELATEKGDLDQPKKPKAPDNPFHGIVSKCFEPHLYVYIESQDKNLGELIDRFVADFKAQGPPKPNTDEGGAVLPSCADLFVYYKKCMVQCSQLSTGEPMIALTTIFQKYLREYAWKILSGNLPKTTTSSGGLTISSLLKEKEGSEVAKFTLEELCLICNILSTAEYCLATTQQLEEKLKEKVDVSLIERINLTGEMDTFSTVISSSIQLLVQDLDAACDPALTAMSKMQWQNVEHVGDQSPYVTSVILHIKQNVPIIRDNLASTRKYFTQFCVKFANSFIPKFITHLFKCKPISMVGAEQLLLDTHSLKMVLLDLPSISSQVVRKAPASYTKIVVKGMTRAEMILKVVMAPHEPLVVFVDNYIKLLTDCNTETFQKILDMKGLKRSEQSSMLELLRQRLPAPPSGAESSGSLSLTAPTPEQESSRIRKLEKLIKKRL
UniProt Q8N4H5, sequence (Q8N4H5 whole entry, looked up): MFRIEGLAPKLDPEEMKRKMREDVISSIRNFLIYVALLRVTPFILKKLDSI
UniProt Q01081, sequence (Q01081 whole entry, looked up): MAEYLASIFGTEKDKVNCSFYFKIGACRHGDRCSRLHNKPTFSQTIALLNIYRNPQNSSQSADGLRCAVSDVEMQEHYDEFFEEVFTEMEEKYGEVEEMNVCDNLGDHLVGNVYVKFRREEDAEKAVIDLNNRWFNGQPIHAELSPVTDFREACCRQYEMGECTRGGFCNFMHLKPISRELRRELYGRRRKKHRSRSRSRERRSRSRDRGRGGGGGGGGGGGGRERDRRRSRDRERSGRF

log2 fold change, inactive:
TRAPPC2L (UniProt Q9UL33) -0.025, UGDH (UniProt O60701) -0.124, WDR7 (UniProt Q9Y4E6) -0.017, TOMM5 isoform 2 (UniProt Q8N4H5) 0.002, USP7 (UniProt Q93009) -0.062, TYW1 (UniProt Q9NV66) 0.05, UBR2 (UniProt Q8IWV8) 0.038, TMEM161A (UniProt Q9NX61) 0.012, XPNPEP1 isoform 3 (UniProt Q9NQW7) -0.052, XRCC6 (UniProt P12956) -0.143, TNPO2 (UniProt O14787) -0.174, TRMT10C (UniProt Q7L0Y3) -0.027, UHRF1BP1L (UniProt A0JNW5) -0.017, TUBA4A (UniProt P68366) -0.02, USP3 (UniProt Q9Y6I4) 0.016, WBP4 (UniProt O75554) 0.079, VTA1 (UniProt Q9NP79) 0.018, UBE3D (UniProt Q7Z6J8) 0.012, VPS16 (UniProt Q9H269) -0.156, TXNRD1 (UniProt Q16881) -0.052, TMEM177 (UniProt Q53S58) -0.008, WDCP (UniProt Q9H6R7) 0.049, TMEM223 (UniProt A0PJW6) -0.14, VRK1 (UniProt Q99986) 0.025, UBE2S (UniProt Q16763) -0.043, XRCC5 (UniProt P13010) -0.172, TMEM9 (UniProt Q9P0T7) 0.047, TRMT10A (UniProt Q8TBZ6) -0.005, TNPO1 (UniProt Q92973) -0.039, WARS2 (UniProt Q9UGM6) -0.019, VPS53 isoform 4 (UniProt Q5VIR6) -0.062, TSG101 (UniProt Q99816) -0.082, U2AF1 isoform 2 (UniProt Q01081) -0.017, UPF3B (UniProt Q9BZI7) 0.11, VPS50 (UniProt Q96JG6) -0.073, TTC38 (UniProt Q5R3I4) 0.113
